The panel holds about 79,000 compounds, 15% with a hit somewhere; the sample as a whole holds those more often. Unmarked numbers belong to inactive results. Calls of active or inactive are those of the source. Rule as the data show it: active = growth inhibition above about 70%; inactive = the rest.
Assay: NCI Yeast Anticancer Drug Screen. Data for the cln2 rad14 strain (AID 165);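 also: 0% = growth equal to vehicle treated cultures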
Conditions: S. cerevisiae cln2 rad14 strain, at 50.0 µM, stronger effect = higher value
Experimental: Growth inhibition of yeast strains with defined genetic alterations is measured as a screen for potential anti-cancer activity. Selected strains with alterations in DNA damage repair or cell cycle control were exposed to compounds and growth inhibition was measured relative to vehicle treated controls. The strain used in this assay is cln2 rad14

Row | SMILES | growth inhibition
1 | C/C=C/c1nc2ccccc2[nH]1 | -2.45%
2 | COC(=O)C(C(=O)C(=O)NC1=C(Cl)C(=O)c2ccccc2C1=O)c1csc(-n2nc(-c3ccccc3)cc2-c2ccccc2)n1 (stereo not given) | 0.85%
3 | CCn1cc(C(=O)CCP(=O)(OC)OC)c2ccccc21 | -12.8%
4 | C=C(CC(=O)NN)C(=O)NN | -3.1%
5 | CC(C)OC(=S)Nc1ccc(Cl)c(COC(C)(C)C)c1 | 7.6%
6 | O=[N+]([O-])c1sc2ccccc2c1Br | 99% (active)
7 | O=C(O)C(CCl)c1ccccc1 (stereo not given) | -17.1%
8 | CC(=S)NC=C(C(N)=O)C(N)=O | 16%
9 | Nc1[nH]c(=O)nc2c1ncn2C1OC(CO)C(O)C1O (stereo not given) | -3.65%
10 | COC(=O)CCCCC#CCCCCC(=O)OC | -2.6%
11 | C=C1C2CCC3(CCC4C5(C)CCCC4(CN(CCO)C5)C3C2)C1O (stereo not given) | 12.8%
12 | O=C(N/N=C/c1ccccc1)c1c(F)c(F)c(F)c(F)c1F | 12.2%
13 | CCCC(C)OC(=O)CC(c1ccccc1)N1CCCCC1 (stereo not given) | -23.6%
14 | O=C(CBr)c1ccc(S(=O)(=O)c2ccccc2)cc1 | 27.9%
15 | CNC(=O)C1CCCN1C(=O)C(Cc1cnc[nH]1)NC(=O)C1CCC(=O)N1 (stereo not given) | 11.9%
16 | O=Cc1ccc(O)cn1 | -11.9%
17 | CC(=O)OCC1OC(OCC(OC(C)=O)C(OC(C)=O)C(OC(C)=O)c2cnn(-c3ccccc3)n2)C(OC(C)=O)C(OC(C)=O)C1OC(C)=O (stereo not given) | -15.2%
18 | Cc1ccccc1OS(=O)(=O)c1ccc(Br)cc1 | -107%
19 | CC(C)NC(=O)C1C2C=CC(CC2)C1C(=O)NC(C)C (stereo not given) | -5.7%
20 | CC(=O)C(N)C(C)C (stereo not given) | 7.9%

Row | SMILES | growth inhibition
21 | Nc1ccc2nnn(OC3CCCC3)c2c1 | 9.4%
22 | CCc1nc(N)nc(N)c1-c1ccc(Cl)c([N+](=O)[O-])c1 | -7.1%
23 | O=c1c2cc(-c3ccccc3)sc2nc2n1N=C(c1ccccc1)CS2 | 21.3%
24 | CC1(C)C=Cc2c(cc(O)c3c(=O)c4cc(Cl)ccc4[nH]c23)O1 | -18.1%
25 | CS(=O)(=O)OCC(CCl)(CCl)CCl | 3.2%
26 | O=C1NC(=O)C(c2ccsc2)(c2cccs2)N1 (stereo not given) | 14.3%
27 | COC(=O)Cc1ccccc1C(c1ccccc1)c1ccccc1 | 6.7%
28 | O=C(c1ccccc1)N1C2C3CC(OCc4ccccc4)(OCc4ccccc4)C(O3)C21 (stereo not given) | -12.6%
29 | CC(=O)Nc1cc(C)c(C)cc1NC(C)=O | -21.8%
30 | C=CCOC(OCC=C)C(C)C | -3.4%
31 | Cc1cc(C)c([N+](=O)[O-])c(N)n1 | -52%
32 | CCc1ccc(N=Nc2ccc(Br)cc2)cc1 | 6.85%
33 | CC(C)(C)c1ccc(P(=O)(O)C(C)(C)C)cc1 | 35%
34 | CCOC1=C(C#N)C(=O)NC2OC(CO)C(O)C2O1 (stereo not given) | -8.95%
35 | CNc1cccc2c1C(=O)c1ccccc1C2=O | 1.35%
36 | CCOS(=O)(=O)CC(C)C(C)C (stereo not given) | -18.1%
37 | Clc1ccc(C(n2cc(Br)cn2)n2cc(Br)cn2)cc1 | 90.2% (active)
38 | COc1cc2c(cc1OC)C[N+]1(C)CCc3cc(OC)c(OC)cc3C1C2 (stereo not given) | 9.1%
39 | COc1ccc([N+](=O)[O-])cc1NC(=S)NC(=O)c1cccc(Br)c1 | -63.6%
40 | COc1ccc(CC2CC(Cc3ccc(OC)c(OC)c3)C(=O)O2)cc1OC (stereo not given) | -33.2%
